According to PubChem BioAssay AID1159580 (chemical genetic matrix, 2015):
Hit rate of the full screen: of about 5,500 compounds, about 2,000 (36%) were called active. Inconclusive results (about 18%) are left out. Rule as the data show it: active = normalized growth mostly below about 0.91 (no sharp cut-off); inconclusive = no clear call, values can overlap the other calls; inactive = mostly above about 0.92. The list shows a part of the results.

Test: chemical genetic growth profiling, strain panel (AID 1159580);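 also: tested at 20 µM; growth read once vehicle control cultures reached saturation at 30 °C; 1 = growth at the plate median or of vehicle wells; lower values mean less growth of the strain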
Conditions: S. cerevisiae deletion strains, growth OD
[1] = locus YAL021C, strain ccr4, stronger effect = lower value
[2] = locus YAL026C, strain drs2, stronger effect = lower value
[3] = locus YAL030W, strain snc1, stronger effect = lower value
[4] = locus YBL061C, strain skt5, stronger effect = lower value
[5] = locus YBR009C, strain hhf1, stronger effect = lower value
[6] = locus YBR023C, strain chs3, stronger effect = lower value
[7] = locus YBR171W, strain sec66, stronger effect = lower value
[8] = locus YBR231C, strain swc5, stronger effect = lower value
[9] = locus YBR279W, strain paf1, stronger effect = lower value
[10] = locus YCL011C, strain gbp2, stronger effect = lower value
[11] = locus YCL016C, strain dcc1, stronger effect = lower value
[12] = locus YCL061C, strain MRC1, stronger effect = lower value
[13] = locus YCL069W, strain vba3, stronger effect = lower value
[14] = locus YCR088W, strain abp1, stronger effect = lower value
[15] = locus YDL005C, strain med2, stronger effect = lower value
[16] = locus YDL040C, strain nat1, stronger effect = lower value
[17] = locus YDR001C, strain nth1, stronger effect = lower value
[18] = locus YDR069C, strain doa4, stronger effect = lower value
[19] = locus YDR137W, strain rgp1, stronger effect = lower value
[20] = locus YDR159W, strain sac3, stronger effect = lower value
[21] = locus YDR297W, strain sur2, stronger effect = lower value
[22] = locus YDR334W, strain swr1, stronger effect = lower value
[23] = locus YDR335W, strain msn5, stronger effect = lower value
[24] = locus YDR392W, strain spt3, stronger effect = lower value
[25] = locus YEL003W, strain gim4, stronger effect = lower value
[26] = locus YEL037C, strain rad23, stronger effect = lower value
[27] = locus YEL061C, strain CIN8 (second series), stronger effect = lower value
[28] = locus YER015W, strain faa2, stronger effect = lower value
[29] = locus YER016W, strain bim1, stronger effect = lower value
[30] = locus YER111C, strain swi4, stronger effect = lower value
[31] = locus YER155C, strain BEM2 (second series), stronger effect = lower value
[32] = locus YFR010W, strain ubp6, stronger effect = lower value
[33] = locus YGL167C, strain pmr1, stronger effect = lower value
[34] = locus YGL173C, strain kem1, stronger effect = lower value
[35] = locus YGL227W, strain vid30, stronger effect = lower value
[36] = locus YGL240W, strain doc1, stronger effect = lower value
[37] = locus YGL253W, strain hxk2, stronger effect = lower value
[38] = locus YHR013C, strain ard1, stronger effect = lower value
[39] = locus YHR027C, strain rpn1, stronger effect = lower value
[40] = locus YHR142W, strain chs7, stronger effect = lower value
[41] = locus YJL092W, strain hpr5, stronger effect = lower value
[42] = locus YJL095W, strain BCK1 (second series), stronger effect = lower value
[43] = locus YJL115W, strain asf1, stronger effect = lower value
[44] = locus YJL129C, strain trk1, stronger effect = lower value
[45] = locus YJL154C, strain vps35, stronger effect = lower value
[46] = locus YJL164C, strain tpk1, stronger effect = lower value
[47] = locus YJL166W, strain qcr8, stronger effect = lower value
[48] = locus YJL187C, strain SWE1, stronger effect = lower value
[49] = locus YKL160W, strain elf1, stronger effect = lower value
[50] = locus YKR026C, strain gcn3, stronger effect = lower value
[51] = locus YKR091W, strain srl3, stronger effect = lower value
[52] = locus YLL001W, strain dnm1, stronger effect = lower value
[53] = locus YLL026W, stronger effect = lower value
[54] = locus YLL041C, strain sdh2, stronger effect = lower value
[55] = locus YLR027C, strain aat2, stronger effect = lower value
[56] = locus YLR221C, strain rsa3, stronger effect = lower value
[57] = locus YLR258W, strain gsy2, stronger effect = lower value
[58] = locus YLR262C, strain YPT6 (second series), stronger effect = lower value
[59] = locus YLR320W, strain mms22, stronger effect = lower value
[60] = locus YLR342W, strain FKS1, stronger effect = lower value
[61] = locus YLR357W, strain rsc2, stronger effect = lower value
[62] = locus YLR370C, strain arc18, stronger effect = lower value
[63] = locus YLR384C, strain iki3, stronger effect = lower value
[64] = locus YML120C, strain ndi1, stronger effect = lower value
[65] = locus YMR058W, strain fet3, stronger effect = lower value
[66] = locus YMR125W, strain sto1, stronger effect = lower value
[67] = locus YMR129W, stronger effect = lower value
[68] = locus YMR205C, strain PFK2, stronger effect = lower value
[69] = locus YMR231W, strain pep5, stronger effect = lower value
[70] = locus YNL071W, strain lat1, stronger effect = lower value
[71] = locus YNL209W, strain ssb2, stronger effect = lower value
[72] = locus YNL248C, strain rpa49, stronger effect = lower value
[73] = locus YNL322C, strain KRE1 (second series), stronger effect = lower value
[74] = locus YNR049C, strain mso1, stronger effect = lower value
[75] = locus YOR001W, strain rrp6, stronger effect = lower value
[76] = locus YOR070C, strain gyp1, stronger effect = lower value
[77] = locus YOR080W, strain dia2, stronger effect = lower value
[78] = locus YOR083W, strain WHI5, stronger effect = lower value
[79] = locus YOR106W, strain vam3, stronger effect = lower value
[80] = locus YOR265W, strain rbl2, stronger effect = lower value
[81] = locus YOR270C, strain vph1, stronger effect = lower value
[82] = locus YOR290C, strain snf2, stronger effect = lower value
[83] = locus YPL051W, strain arl3, stronger effect = lower value
[84] = locus YPL078C, strain atp4, stronger effect = lower value
[85] = locus YPL106C, strain sse1, stronger effect = lower value
[86] = locus YPL240C, strain hsp82, stronger effect = lower value

Measured: normalized growth

CCCCCCCCCCCCCc1ccco1
inactive: [1] 1.01 | [2] 0.976 | [3] 0.991 | [4] 0.979 | [6] 0.969 | [7] 0.991 | [8] 0.938 | [9] 0.947 | [10] 0.954 | [11] 0.973 | [12] 0.96 | [13] 0.989 | [14] 0.993 | [15] 0.988 | [16] 0.983 | [17] 0.989 | [18] 0.964 | [19] 0.886 | [20] 0.933 | locus YDR195W, strain ref2 0.973 | [21] 0.989 | [22] 0.987 | [23] 0.987 | [25] 0.953 | [26] 0.983 | [27] 0.976 | [28] 0.989 | [29] 0.978 | [30] 0.966 | [32] 0.96 | [33] 0.979 | [34] 0.968 | [35] 0.971 | [36] 0.936 | [37] 0.98 | [39] 0.992 | locus YHR030C, strain SLT2, stronger effect = lower value 0.951 | locus YHR079C, strain IRE1, stronger effect = lower value 0.937 | [40] 0.922 | [41] 0.988 | [42] 0.939 | locus YJL095W, strain BCK1, stronger effect = lower value 0.977 | [43] 0.99 | [44] 0.925 | [45] 0.991 | [48] 0.978 | locus YJR066W, strain TOR1, stronger effect = lower value 0.944 | [49] 0.931 | [50] 0.966 | [51] 0.989 | [52] 0.976 | [53] 0.949 | [54] 0.99 | [55] 0.939 | locus YLR113W, strain HOG1, stronger effect = lower value 0.939 | [57] 0.94 | [60] 0.986 | [61] 0.99 | [62] 0.989 | [63] 0.983 | [64] 0.959 | [65] 0.925 | [66] 0.934 | [67] 0.985 | [69] 0.985 | locus YNL183C, strain NPR1, stronger effect = lower value 0.908 | [71] 0.993 | [72] 0.999 | [73] 0.995 | [74] 0.989 | [75] 0.974 | [76] 0.944 | [77] 1 | [78] 0.96 | [79] 0.927 | locus YOR231W, strain MKK1, stronger effect = lower value 0.899 | [80] 0.981 | [81] 0.929 | [82] 0.913 | [83] 0.964 | [84] 0.947 | [85] 1.01 | [86] 0.991 | locus YPL256C, strain CLN2, stronger effect = lower value 0.91
active: [5] 0.825 | [24] 0.266 | [31] 0.635 | [38] 0.699 | [46] 0.915 | [47] 0.835 | [56] 0.889 | [58] 0.816 | [59] 0.81 | [68] 0.841 | [70] 0.621

C#CCCCCCCCCCCCc1ccco1
active: [24] 0.603 | [31] 0.849 | [70] 0.877
inactive: [1] 1.02 | [2] 0.98 | [3] 0.997 | [4] 0.999 | [5] 0.954 | [6] 0.994 | [7] 0.997 | [8] 0.995 | [9] 1 | [10] 0.983 | [11] 0.999 | [12] 1 | [13] 0.995 | [14] 0.992 | [15] 0.991 | [16] 0.987 | [17] 0.99 | [18] 0.983 | [19] 0.993 | [20] 0.958 | locus YDR195W, strain ref2 0.99 | [21] 1 | [22] 0.999 | [23] 0.989 | [25] 1.01 | [26] 1.01 | [27] 1 | [28] 0.992 | [29] 0.988 | [30] 0.972 | [32] 0.996 | [33] 0.999 | [34] 0.989 | [35] 0.991 | [36] 0.995 | [37] 0.989 | [38] 0.869 | [39] 1 | [40] 0.971 | [41] 0.989 | [42] 0.997 | [43] 0.987 | [44] 0.968 | [45] 1.01 | [46] 0.973 | [47] 0.947 | [48] 1 | [49] 0.985 | [50] 0.964 | [51] 0.993 | [52] 0.981 | [53] 0.982 | [54] 1 | [55] 0.985 | [56] 0.975 | [57] 0.99 | [58] 0.917 | [59] 0.932 | [60] 0.989 | [61] 0.975 | [62] 0.998 | [63] 0.987 | [64] 1 | [65] 0.987 | [66] 0.958 | [67] 0.998 | [68] 0.938 | [69] 0.993 | [71] 0.998 | [72] 0.982 | [73] 0.983 | [74] 0.996 | [75] 1 | [76] 1.01 | [77] 0.993 | [78] 0.985 | [79] 0.949 | [80] 1 | [81] 0.962 | [82] 0.975 | [83] 0.988 | [84] 0.991 | [85] 1.04 | [86] 1
